The sample as a whole holds a higher share of hits than the screen did.
Tg IFNy HTS = blocks Toxoplasma gondii growth in the presence of IFN-gamma | activity change, negative = inhibition, % (test concentration not listed) | Toxoplasma gondii growth in IFN-gamma-treated host cells; stronger effect = lower value | actives 3.8% (n = 69,000); in the data active means activity change below about -70%, passing the limit was not always enough;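 further: host cells are HeLa cells infected with Toxoplasma gondii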
Numbers stand for hits; . = inactive.

SMILES	Tg IFNy HTS
COc1ccc(CN2CC3(COC(C(=O)CCN4CCOCC4)C3)c3ccccc32)cc1 (stereo not given)	.
COc1ccc(CCN(C)CCc2ccc(OC)c(OC)c2)cc1OC	.
CNC(=O)CN1CCC(Oc2cc3c(Nc4cccc(Cl)c4F)ncnc3cc2OC)CC1	.
O=C(C[C@H]1CC[C@H]2NC[C@@H](O)COC[C@@H]2O1)N1CCc2ccccc2C1	.
COc1cccc(-c2cccc(CN(C)Cc3cc(C)[nH]n3)c2)c1	-82
c1coc(CN2CCC3(CCOCC3COc3cnccn3)CC2)c1 (stereo not given)	.
Cn1c(CNC(=O)c2ccc(Cl)cc2Cl)cc2ccccc21	.
Cc1cc(C)cc(NC(=O)C(=O)N2CCC3(CC2)CN(C)CCN3C)c1	.
O=C(c1nc(-c2cccc(F)c2)n2c1CCCCC2)N1CCN(c2ccccc2)CC1	.
CNCCOc1ccc(C)cc1-c1cc(N)nc2[nH]ccc12	.
O=C(NC1(C(F)(F)F)Oc2ccc(Cl)cc2O1)Sc1ccccc1 (stereo not given)	.
CCN(C(=O)CN1C(=O)CCc2cc(S(=O)(=O)N3CCCCC3)ccc21)c1ccc(OC)cc1	.
O=C(C1CCC1)N1CCCCN2[C@H](CO)[C@@H](c3ccc(-c4ccncc4)cc3)[C@H]2C1	.
CCOc1ccc(C(=O)NCCc2sc(-c3cccc(F)c3)nc2C)cc1OCC	.
NC(=S)N/N=C/c1ncccc1N	-80
COc1cc(C(=O)Nc2ccc(N3CCCCC3)c(C(F)(F)F)c2)nc(OC)n1	-82
COc1ccccc1-c1ccccc1[C@H]1[C@@H](C#N)N(C(=O)C2CCOCC2)[C@@H]1CO	.
CO[C@H]1CC[C@@H]2CCN(C)C(=O)[C@@H](C)CN(C)C(=O)c3cc(C#N)ccc3OC[C@H]1O2	.
CCN(CC)c1ncnc2c1cnn2CC(=O)NCc1ccc(OC)cc1	-99
Cc1c(-c2ccc(O)cc2)n(Cc2ccc(OCCN3CCCCCC3)cc2)c2ccc(O)cc12	-76
CCN1c2cc(C)ccc2-n2cccc2C12CCN(C(=O)Nc1cccc(F)c1)CC2	-85
C[C@@H]1CN([C@H](C)CO)C(=O)c2c(c3ccccc3n2C)-c2ccccc2CO[C@H]1CN(C)C(=O)NC1CCCCC1	.
Cc1cccc(C(=O)N2CCc3c([nH]c4ccccc34)C2c2ccc(Cl)cc2)c1 (stereo not given)	-104
Cc1ccc(-c2nc(Cn3nnc(C(=O)Nc4ccccc4C)c3C)c(C)o2)cc1	-88
COc1ccc(CNC(=O)Cn2ncc3c(N4CCC(C)CC4)ncnc32)cc1	-85
SMILES	Tg IFNy HTS
CCSc1nnc(NC(=O)CCc2ccc(C)o2)s1	.
CCN1CCN(C)C2(CCN(C(=O)c3ccn[nH]3)CC2)C1=O	.
Cc1ccc(CNC(=O)c2cccc3[nH]cc(CN4CCCC4)c23)o1	.
O=C(Cn1ncc2c(N3CCCCCC3)ncnc21)NCc1cccc(Cl)c1	.
O=C(c1ccccc1)N1[C@@H](CO)[C@@H](c2ccccc2)C12CN(Cc1nccs1)C2	.
Cc1cccc(S(=O)(=O)N2CCC(N(C)C)CC2(C)C(=O)O)c1 (stereo not given)	.
CCCC(=O)Nc1ccc2c(c1)OC[C@H](C)N(C(=O)c1cccnc1)C[C@@H](C)[C@H](OC)CN(C)C2=O	.
NC(=S)c1sccc1Br	.
Cc1ccccc1-n1nc(C)c2c1CC(C)(C)CC2=O	.
Cc1ccc(C2=NNC3(CCOC(C)(C)C3)S2)cc1 (stereo not given)	.
Cc1nnc(SCCC(=O)Nc2ccc(Cl)cc2)o1	.
N#Cc1cccc(-c2ccc([C@H]3[C@@H](CO)N4CCCCN(Cc5ccccc5F)C[C@@H]34)cc2)c1	.
O=C(O)c1ccc(NC2OC(CO)C(O)C(O)C2O)cc1 (stereo not given)	.
N#C/C(=C1/SCC(c2ccccc2Cl)S1)n1ccnc1 (stereo not given)	.
COc1cc2ncnc(Nc3cccc(Cl)c3)c2cc1OC	.
Cc1noc(C)c1C(=O)N1CCCC2(CC(CN3CCCC3)CO2)C1 (stereo not given)	.
CC(=O)C(C)(C)OC(=O)NCc1cccs1	.
CCOc1ccc(NC(=O)CN2CCC3(CC2)N=C(c2ccc(Cl)cc2)C(=O)N3)cc1	.
Cc1nn(-c2ccccc2)nc1C(=O)Nc1nc(-c2ccc(F)c(F)c2)cs1	.
CNC(=O)C[C@H]1CC[C@@H]2[C@H](COc3ccc(NS(=O)(=O)c4ccc(F)cc4)cc3C(=O)N2C)O1	.
